# Rows were chosen to be rich in hits. Some 2.8% of all compounds tested hit in one or more screens of this group.
# POLH inh = blocks human DNA polymerase eta activity; Q9Y253; recombinant Pol eta, fluorescent DNA replication assay; Potency, µM (doses to about 114 µM), inactives show top-dose activity change, negative = inhibition, most hits filed as inhibitors; 1.2% of 390,000 active; AID 588591; also: potency is read from the fitted curve at half-maximal effect; % is scaled to controls: 0 for no effect and ±100 for the full control effect
#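 Fluorescent replication assay: 50 nM final substrate added after a 15 min room-temperature compound preincubation with 10 nM enzyme. Signal taken at 0 min and again at 10 min.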
# WRN helicase inh = WRN helicase (human) inhibition; 0.46% of 360,000 active; AID 651768; Q14191; Potency, µM (doses to about 114 µM), inactives show at the highest dose activity change, negative = inhibition, hits mostly inhibitors; WRN helicase unwinding, fluorescent forked duplex, kinetic; also: potency is read from the fitted curve at half-maximal effect; % is scaled to controls: 0 for no effect and ±100 for the full control effect; nearly all actives have a fitted effect of over 55% in size
#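 Enzyme (20 nM final) and test compound sit together 15 min at room temperature before substrate addition. Substrate is a single-forked duplex oligonucleotide (100 nM) labelled with fluorophore and quencher, with 2 mM ATP; helicase unwinding raises red fluorescence, read kinetically.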
# Pol beta inh = DNA polymerase beta (human) inhibition. P06746. Pol beta primer extension/strand displacement, fluorescence kinetic. Potency, µM (highest dose often 114 µM), without a hit: top-dose activity change, negative = inhibition, actives largely listed as inhibitors. 1.3% of 340,000 active; also: potency is read from the fitted curve at half-maximal effect; % is scaled to controls: 0 for no effect and ±100 for the full control effect
#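 10 nM enzyme + cpd, 15 min RT; start with substrate 50 nM final; read 0 min and after 10 min RT. Corrected, normalized data; 4-parameter Hill curve fit.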
# Pol kappa inh = DNA polymerase kappa (human) inhibition; Q9UBT6; purified Pol kappa, fluorescent DNA synthesis assay, 10 min; Potency, µM (top dose mostly 107 µM), inactives show top-dose activity, negative = inhibition, actives largely listed as inhibitors; 0.53% of 400,000 active; AID 588579; also: potency is read from the fitted curve at half-maximal effect; % is scaled to controls: 0 for no effect and ±100 for the full control effect
#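 Inhibition of 10 nM Pol kappa is measured by a fluorescent read-out at 0 and 10 min following addition of 50 nM substrate (final), with a 15-min room-temperature compound preincubation.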
# PI5P4K alpha inh = inhibitors of human PI5P4K alpha; PI5P4Kalpha enzyme, ADP-Glo luminescence, 60 min; hits give low values; max response, %; 1.2% of 330,000 active; AID 652105; active = max response of -50% or lower; inconclusive = between -30% and -50%; inactive = -30% or higher; also: value at the top dose of about 77 µM; % is scaled to controls: 0 for no effect and ±100 for the full control effect
#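 Reactions run in 0.038 M HEPES pH 7.4, 0.28 mM EGTA, 0.1% CHAPS and 5% DMSO, with PI5P4Kalpha, substrate, compound and 5 microM ATP final, one hour at room temperature. Readout is ADP-Glo luminescence.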
# Pol iota inh = inhibitors of human DNA polymerase iota; 1% of 390,000 active; Q9UNA4; Pol iota fluorescent replication assay, 10 min; Potency, µM (series often up to 115 µM), without a hit: top-dose activity, negative = inhibition, usual class: inhibitors; also: potency is read from the fitted curve at half-maximal effect
#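 Pol iota at 10 nM preincubated 15 min with compounds at room temperature; reaction started with fluorescent substrate, 50 nM final. Fluorescence read kinetically at 0 and 10 min; buffer-only wells as negative control.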
# Numbers without * were called inactive; u = inconclusive; x = no result given; ! = not active in a repeat; [ ] = dose if it differs, or a comment. Unless noted, calls follow the shape of the dose curve; as a rule, active = well fitted curve in the direction sought with a large enough effect; inconclusive = small, poorly fitted or top-dose-only effect, or another doubt; inactive = no such curve, though single readings can be large; an effect the other way counts as inactive or inconclusive.
SMILES,POLH inh,WRN helicase inh,Pol beta inh,Pol kappa inh,PI5P4K alpha inh,Pol iota inh
CC(C)(C)c1ccc(OCC(=O)NCc2ccco2)c(Br)c1,45µM*,-28%,u,-23%,u,u
Cc1ccccc1CN1C(=O)CSCC1(C)C(=O)Nc1ccc2c(c1)OCCO2 (centres undefined),x,-2%,x,x,2,x
Nc1cc(=O)[nH]c(SCC(=O)N2N=C(c3ccc4ccccc4c3)CC2c2ccccc2)n1 (centres undefined),u,-10%,5%,-8%,-23,45µM*
COc1ccc(OC)c(NC(=O)CSc2nc(-c3ccccc3C)nc3cc(=O)[nH]n23)c1,-22%,x,4%,-3%,x,11%
O=C(CCCCCCCCC(=O)N/N=C/c1ccco1)N/N=C/c1ccco1,-12%,u,50µM*,-26%,-14,u
COC(=O)C1CCN(C(=O)COC(=O)CNS(=O)(=O)c2ccc(SC)c([N+](=O)[O-])c2)CC1,u,-10%[11.6 µM],x,-41%,-21,79µM*
COc1cccc(C(=O)Nc2nc3nc(C)c(Cc4ccccc4)c(=O)n3[nH]2)c1,-10%,x,u,-5%,x,-1%
Cc1ccc(NC(=O)Cn2cc(S(=O)(=O)c3ccc(C)cc3)c(=O)c3cc4c(cc32)OCO4)cc1,-3%,x,20%,-19%,x,11%
CCOC(=O)C1=C(c2ccccc2)N=c2s/c(=C\c3ccc(O)cc3)c(=O)n2C1c1cccs1 (centres undefined),-12%,u,u,-29%,x,45µM*
Cc1cccn2c(=O)c3cc(C(=O)NCCc4ccccc4)sc3nc12,u,-17%,14µM*,-24%,-10,u
C#CCOCCOCCOCCNc1nc(N2CCN(C(=O)C(Cc3cc4ccccc4[nH]3)n3cc(C(N)C(C)CC)nn3)CC2)nc(N2CCN(C(=O)C(Cc3cc4ccccc4[nH]3)n3cc(C(N)C(C)CC)nn3)CC2)n1 (centres undefined),-2%,-30%,20µM*,1%,-52*,u
CCOc1ccc(Cc2nnc(SCC(=O)c3ccc(OC)cc3)o2)cc1,-6%,-3%,7%,2%,x,-8%
CCOC(=O)c1ccc(NS(=O)(=O)c2ccc(SC)cc2)cc1,-4%,-8%[11.6 µM],-14%,-7%,x,79µM*
Cc1nn(CC(=O)NCc2cccc(Br)c2)c(=O)c2c1sc1ccccc12,-10%,x,6.3µM*,-4%,x,7%
Cc1nc2scc(C)n2c(=O)c1S(=O)(=O)NCC1CCN(Cc2ccc(F)cc2)CC1,9%,-7%,3%,-16%,1,19%
CC(=O)Oc1c(C)cc(OCC(O)CNC(C)C)c(C)c1C (centres undefined),x,x,x,6%[60.1 µM],x,x
CC(C)(C)OC(=O)N1CCN(C(=O)c2[nH]cnc2C(=O)Nc2cccc(Cl)c2)CC1,-15%,1%,x,-13%,16,20%
CCOC(=O)c1cccc(NC(=O)C(C)n2nc(C)c3c(C)n(-c4ccccc4)nc3c2=O)c1 (centres undefined),-5%,x,10%,-10%,x,29%
O=C(CSc1nc2ccccc2c(=O)n1Cc1ccc(C(=O)NC2CC2)cc1)NCc1ccco1,u,-1%[11.6 µM],79µM*,-34%,1,u
COc1ccc(C(=O)COC(=O)CNC(=O)C2CCCCC2)c(OC)c1,u,-8%,22µM*,-25%,u,u
Clc1ccc(-c2ccc(-c3nn4c(-c5ccco5)nnc4s3)o2)cc1,79µM*,u,x,-22%,x,u
O=c1ccc2cc3c4c(c2o1)CCCN4CCC3,u,-20%,0%,-33%,2,u
O.O.[Mn].[Mn].[Mn].[OH-].[OH-],x,x,x,2%[60.1 µM],x,x
CCOc1cc(/C=N/Nc2nnc(C)n2N)ccc1OC(C)=O,-16%,-4%,u,-25%,-5,2.8µM*
COc1ccccc1N1CCN(C/C(O)=C(\C#N)c2nc(-c3ccccc3)cs2)CC1,2%,-19%,u,-14%,x,-1%
SMILES,POLH inh,WRN helicase inh,Pol beta inh,Pol kappa inh,PI5P4K alpha inh,Pol iota inh
Cc1cccc(CCNC(=O)C2CCN(S(=O)(=O)c3ccccc3)CC2)c1,-3%,1%,13%,-1%,2,142%
O=C(COC(=O)/C=C/c1cccc(F)c1)Nc1ccc(Cl)cn1,-10%,-16%,-2%,-13%,-6,117%
O=C(Nc1ccccc1C(F)(F)F)NC1(C(=O)N2CCOCC2)CCCCC1,u,u,x,50µM*,-88*,14µM*
CC1=C(C(=O)N2CCCCCC2)CC(CC(=O)NC2CC2)C(=O)N1Cc1ccccc1 (centres undefined),x,-5%,x,x,0,x
O=C1C(C=Nc2ccccc2O)=C(O)c2ccccc21,-11%,-15%,35µM*,0%,x,8%
CCCCCCCCCCCCCCCCCCc1ccc(C(=O)/C=C\C(=O)O)cc1,x,x,x,13µM*,x,x
COc1ccc(-c2csc3nc(C)n(-n4cccc4)c(=O)c23)cc1,-5%,-4%,-4%,-8%,-5,7%
CCOC(=O)c1cnn2c(N)c(C#N)nnc12,u,-13%,4%,-8%,x,89µM*
O=C(NC(=S)Nc1cccc(S(=O)(=O)NC2=NCCC2)c1)c1cc(-c2ccco2)nc2ccccc12,u,u,40µM*,u,-50*,28µM*
CCOC(=O)c1cc(-c2ccco2)nc2c1c(C)nn2-c1cccc(Cl)c1,u,-10%,28µM*,-5%,-7,9%
COc1ccc(C(=S)N2CCN(c3ccccc3Cl)CC2)cc1OC,-10%,-3%,-1%,4%,-8,-22%
Clc1nssc1=Nc1ccc(Br)cc1,2%,40µM*,49%,-5%,-57*,121%
COc1cc(OC)cc(C(=O)NCC(=O)OCC(=O)NCc2ccco2)c1,u,u,x,u,-15,79µM*
Cc1ccc(S(=O)(=O)N2CCCC2C(=O)OCc2ccccc2)cc1 (centres undefined),-20%,-21%,-1%,-6%,-4,8%
O=C(CSc1nc(-c2cccs2)nc2cc(=O)[nH]n12)Nc1ccccc1Cl,-27%,x,-24%,-37%,x,u
Cc1ccc(Cl)cc1-n1c(=O)cc(N2CCN(c3ccccc3)CC2)[nH]c1=O,-12%,x,24%,-3%[60.1 µM],x,13%
O=c1cc(CCc2ccccc2)[nH]c(=O)[nH]1,x,8%[57.1 µM],x,x,3,x
COc1cc(N=c2ssnc2Cl)cc(OC)c1,-6%,50µM*,-9%,7%,-79*,-14%
CC(=O)Oc1ccc2nonc2c1OC(C)=O,x,x,x,3.2µM*,x,3.5µM*
CCC(C)[C@H](NC(=O)N1CC(=O)Nc2ccccc21)C(=O)N1CCC[C@@H]1C(=O)O (some centres undefined),-11%,1%,-2%,-2%,-1,-17%
COc1ccc(C2=C(C)C(N3CCN(c4ccc(OC)cc4)CC3)=NS2(=O)=O)cc1,4%,x,12%,6%,x,20%
CCc1cccc(NC(=O)c2ccc(Cn3c(=O)[nH]c4ccsc4c3=O)cc2)c1,u,-28%[11.6 µM],45µM*,1%,-2,-7%
CN(C)CCNS(=O)(=O)c1ccc2c3c(cccc13)C(=O)N2,-16%,-2%,4%,-4%,-1,32%

# Source: PubChem (National Center for Advancing Translational Sciences (NCATS))
